High-throughput results (PubChem BioAssay)
PKA-R1A act: activators of PKA-R1A complex | PKA-R1A dissociation, Cy5-IP20 fluorescence polarization; scaled: DMSO 0%, 113 µM cGMP 100% | P00514+P68181 | 340,000 tested, 0.083% active | activation, % at 11.4 µM;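 active = percent activation above the mean of all tested compounds plus 3 SD, cut at about 19% in these data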;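 note: higher means more PKAc released from R1A so a rise in polarization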
eLon inh: inhibitors of E. coli Lon protease | purified E. coli Lon protease, fluorescence polarization | inhibition, % at 7.94 µM | P0A9M0 | 360,000 tested, 0.42% active | AID 602123; in the data active = inhibition above about 13%, passing the limit was not always enough;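 note: 0% = enzyme with probe and DMSO and 100% = no enzyme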
IDE inh: cellular human IDE inhibition. 320,000 tested, 0.41% active. P14735. AID 434962. inhibition, % at 5.59 µM. HEK cells, FAbetaB cleavage, fluorescence polarization;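 active = percent inhibition above the average of all tested compounds plus 3 SD, set per screening campaign, cut at about 16% in these data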;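 note: IDE supplied by intact live HEK cells; FP after avidin binding of uncleaved biotin substrate so inhibition keeps polarization high; 0% = DMSO wells and 100% = 60 µM reference IDE inhibitor Ii1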
Rin1-Abl PPI inh: human Rin1-Abl interaction inhibition | 360,000 tested, 0.4% active | inhibition, % at 7.35 µM | TR-FRET Rin1/Abl binding, biochemical; in the data active = inhibition above about 5%, passing the limit was not always enough
PKA-R2B act: activates the human PKA-R2B holoenzyme complex; PKA-R2B holoenzyme dissociation, Cy5-IP20 fluorescence polarization; R2B truncated from residue 108, S112A mutant; 0% DMSO only, 100% 113 µM cGMP; activation, % at 11.4 µM; 340,000 tested, 0.079% active;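 active = activation above a cutoff set at the mean over all compounds plus 3 SD, cut at about 18% in these data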;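 note: higher means more holoenzyme dissociation and a rise in polarization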
Target sequence (P31323 whole entry, looked up, other chains not shown, the tested form may be a part): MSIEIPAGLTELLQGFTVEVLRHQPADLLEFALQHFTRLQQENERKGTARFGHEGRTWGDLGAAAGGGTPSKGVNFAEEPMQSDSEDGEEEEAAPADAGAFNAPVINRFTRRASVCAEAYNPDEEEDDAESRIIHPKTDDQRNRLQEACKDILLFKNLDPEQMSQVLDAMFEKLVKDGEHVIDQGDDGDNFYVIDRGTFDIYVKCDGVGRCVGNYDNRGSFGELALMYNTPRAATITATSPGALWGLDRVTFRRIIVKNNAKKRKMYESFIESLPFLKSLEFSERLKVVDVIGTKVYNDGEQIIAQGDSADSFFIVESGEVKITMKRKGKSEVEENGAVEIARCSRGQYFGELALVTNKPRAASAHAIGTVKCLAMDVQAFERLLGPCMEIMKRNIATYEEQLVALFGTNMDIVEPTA
IDE act: IDE (human) activation, cell-based; P14735; HEK cells, FAbeta-B cleavage, fluorescence polarization; 0% vehicle, 100% cell-free pure enzyme wells; activation, % at 5.96 µM; 340,000 tested, 0.073% active;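 active = activation above the mean of all tested compounds plus 3 SD, set per screening campaign, cut at about 17% in these data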
IDE cell inh cf: cellular human IDE inhibition, confirmation; shares compounds with IDE inh; HEK cells, FAbetaB cleavage, fluorescence polarization; inhibition, % at 5.59 µM; 1,200 tested, 51% active;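 active = mean inhibition across triplicate wells above the cutoff set by the earlier primary insulin-degrading enzyme screen, cut at about 16% in these data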;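 note: 0% = DMSO wells and 100% = 60 µM reference IDE inhibitor Ii1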
HEK cytotox: counter-screen for IDE inhibitors: cytotoxicity in HEK cells. shares compounds with IDE inh. HEK293 cytotoxicity, ATP luminescence. inhibition, % at 5.59 µM. 1,200 tested, 28% active. AID 449730; in the data active = inhibition above about 22%;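 note: 0% = vehicle wells and 100% = reference cytotoxic drug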
Starred values were filed as active, the others as inactive; i = inactive; x = no result given. In the library only some 1.3% were active in any assay of this set; here they are far more common.

SMILES	PKA-R1A act	eLon inh	IDE inh	Rin1-Abl PPI inh	PKA-R2B act	IDE act	IDE cell inh cf	HEK cytotox
O=C(CSc1n[nH]c(=O)n1C1CC1)Nc1ccc(F)c([N+](=O)[O-])c1	-9.4	-4.6	x	7.1	-4.1	3.4	x	x
CCCCC(=O)Nc1ccc(C(=O)Nc2nnc(COC)s2)cc1	-6.4	6.3	2.6	1.3	-4.3	5.5	x	x
CC1(C)CC(=O)C2=C(C1)N(c1ccccc1)C(=O)C2(O)C(F)(F)F (stereo unspecified)	5.8	-3.6	16.1*	3.6	0.3	3.0	2.4	7.4
CC1(C(=O)NCc2cccc(C(F)(F)F)c2)CCN1Cc1ccc2ccccc2c1 (stereo unspecified)	x	-6.0	x	2.1	x	x	x	x
CS(=O)(=O)Nc1nc2n(n1)C(c1ccccc1)C=C(c1ccc(Br)cc1)N2 (stereo unspecified)	10.4	99.3*	63.1*	0.5	1.3	-64.5	79.3*	7.3
CNC(=S)N(Cc1cccs1)Cc1cc2cc(OC)ccc2[nH]c1=O	5.3	6.1	5.7	2.9	-15.7	34.0*	x	x
O=C(Cc1ccccc1)NC1(O)C(=O)c2ccccc2C1=O	x	-1.7	3.3	4.0	x	x	x	x
COc1cc(/C=N\NC(=O)c2ccc(-c3ccccc3)cc2)cc(OC)c1O	1.5	-9.6	19.1*	0.9	-5.6	-12.3	12.2	10.7
S=c1[nH]nc(-c2ccccn2)n1/N=C/c1ccco1	x	1.8	2.7	-1.6	x	x	x	x
Clc1cccc(-c2nc3ccc(Br)cn3c2Cc2ccccc2)c1	x	-22.8	x	-3.8	x	x	x	x
COc1ccc(N2C(=O)c3cccc4cccc(c34)C2=O)cc1	-5.3	-8.0	5.8	-2.3	-11.3	5.8	x	x
CCCCN1C(=O)/C(=C/C=C2/CC(C)(C)CN2C)SC1=S	-3.7	x	106.7*	-15.2	-3.5	-129.7	148.6*	28.4*
CCN(CC(=O)NCc1ccc(Cl)cc1)C(=O)c1cnc(Cl)c(Cl)c1	8.9	7.9	4.8	-0.7	-1.0	2.4	x	x
CN(C)c1ccc(/C=C(/C#N)C(=O)NCc2ccccc2)o1	3.0	i	97.0*	-32.7	2.3	-125.7	121.7*	8.6
CCOc1cc(/C=C2/SC(=S)N(CC3CCCO3)C2=O)ccc1O (stereo unspecified)	-2.5	-55.6	34.8*	-0.5	-7.0	-74.4	123.5*	24.3*
Cc1ccc(C(O)c2ccc(-n3ccnc3)cc2)cc1 (stereo unspecified)	2.1	1.8	-5.2	-1.2	2.5	0.5	x	x
CCOC(=O)N1CCN(C(=O)C(NC(=O)c2ccco2)C(C)C)CC1 (stereo unspecified)	-4.9	-5.3	-1.2	0.1	3.0	1.2	x	x
Nc1ccc(-c2nc3ccc(N)cc3[nH]2)cc1	-7.9	2.6	1.2	0.6	0.8	2.6	x	x
COc1ccc(C(=O)NCc2ccc3c(c2)OCO3)cc1	2.1	3.6	-4.5	-7.5	4.2	-4.4	x	x
C=CCNc1ncnc2c1[nH]c1ccc(C)cc12	0.2	-9.3	30.1*	-2.8	-9.9	-17.7	14.9	35.1*
O=C(N/N=C/c1sc2ccccc2c1O)c1ccccc1	1.1	-379.5	33.9*	0.5	4.2	-31.7	61.5*	114.9*
Cc1ccc(/C=N\NC(=O)/C(=C\Nc2nccc(C)n2)NC(=O)c2ccccc2)cc1	11.3	-4.4	25.8*	0.4	11.4	-47.4	31.4*	9.9
COc1ccc2c(c1)c(/C=N/Nc1ccc(C(=O)O)cc1)c(C)n2C	1.8	-1.1	8.6	0.8	-0.6	0.8	x	x
Cc1ccc(Cl)cc1N1CCN(C(=O)c2ccc3nc[nH]c3c2)CC1	-13.6	-3.6	19.0*	-3.7	-3.9	-18.7	2.6	13.7
O=C1/C(=C/c2ccc(N3CCCC3)cc2)NC(=S)N1C1CC1	-1.5	i	89.6*	-10.6	-12.4	-89.3	119.9*	26.9*
SMILES	PKA-R1A act	eLon inh	IDE inh	Rin1-Abl PPI inh	PKA-R2B act	IDE act	IDE cell inh cf	HEK cytotox
CCC(=O)N1CCN(c2nc(-c3ccc(Cl)cc3)cs2)CC1	-4.9	-2.6	17.9*	-3.1	-8.2	-15.2	9.8	18.6
Cc1cc(=O)[nH]c(/N=C(\N)Nc2cccc3ccccc23)n1	4.2	1.7	16.4*	-0.1	-5.6	-34.6	7.1	13.3
COc1cccc(/C=N/Nc2ncnc3c2[nH]c2ccc(C)cc23)c1OC	0.7	5.2	62.7*	-1.3	-3.4	-45.3	59.4*	13.6
O=C(OCCN1C(=O)c2cccc3c(N4CCOCC4)ccc(c23)C1=O)c1ccc(Cl)cc1Cl	-11.1	-50.0	49.3*	-5.9	-1.7	-46.4	48.5*	61.5*
O=C(Nc1ccccc1)N1CCN(c2nc3ccccc3s2)CC1	4.8	-5.6	18.0*	1.6	6.0	-18.8	4.4	29.7*
COc1cccc(NC(=O)COC(=O)/C=C/c2c(C)nn(-c3ccccc3)c2C)c1	2.9	-10.2	24.8*	0.8	-13.6	-16.6	20.6*	10.7
Cc1cc(Cl)ccc1OCC(=O)NNC(=O)c1cnccn1	-7.0	10.2	5.5	1.5	-4.5	2.8	x	x
CC(C)C(=O)NNC(=O)C1CC1(c1ccccc1)c1ccccc1 (stereo unspecified)	0.1	2.3	3.1	0.4	5.1	1.4	x	x
O=C(CN1CCCCC1)N/N=C/c1ccccc1OCc1ccccc1	2.0	-12.3	10.9	-2.3	-10.5	1.7	x	x
CCCc1cc(C(=O)Nc2ccc(C(=O)c3ccc(F)cc3)cc2)n(C)n1	-4.6	-3.8	4.1	-0.7	4.2	-4.7	x	x
O=c1cc(CNc2cc(Cl)ccc2Cl)nc2sccn12	-0.8	-16.5	16.9*	1.0	9.8	-19.6	7.5	7.8
O=c1cc(-c2ccccc2)nc(Sc2ccc([N+](=O)[O-])cc2[N+](=O)[O-])[nH]1	7.8	-1.1	-5.1	-0.6	-7.0	5.9	x	x
COc1ccc(CNC(=O)CCSCc2ccccc2Cl)c(OC)c1	-7.2	-6.0	6.2	-2.0	-5.0	1.2	x	x
Cn1c(Cc2ccccc2)nnc1SCC(=O)Nc1ccccc1	10.0	-1.0	4.5	2.5	7.4	2.7	x	x
O=C(CN1CCN(CN2C(=O)NC3(CCCCCC3)C2=O)CC1)Nc1ccc(F)cc1	-1.2	0.7	-2.4	-2.6	8.4	19.3*	x	x
O=C1C=C(O)c2c(O)cc(O)c(O)c2C1=O	-8.8	-3.2	-3.7	57.6*	-15.0	7.5	x	x
